Screens (PubChem)
Sampled rows, rich in hits. Any-hit rate of the full collection: about 1.3%.
PfHsp40 yeast: rescue of PfHsp40-mediated yeast toxicity. S. cerevisiae expressing PfHsp40, growth rescue, ATP luminescence. growth rescue, % at 12.5 µM. 340,000 compounds, 0.68% hits. AID 504582; in the data active = growth rescue above about 28%, passing the limit was not always enough;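 also: yeast W303a lacking pdr1 and pdr3 grown in galactose medium; growth measured after three days at 30 °C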
RN4220 kill: kills Staphylococcus aureus RN4220; S. aureus RN4220 growth, OD600, 16 h; inhibition, % (no concentration beside the values); 330,000 compounds, 0.33% hits; AID 1259311; in the data active = inhibition above about 85%
TcdB inh: blocks C. difficile toxin B glycohydrolase activity; TcdB glycohydrolase enzymatic assay, plate reader; inhibition, % at 9.99 µM; 350,000 compounds, 0.24% hits; in the data active = inhibition above about 10%
MazF activator: increases E. coli MazEF RNase cleavage of RNA | 350,000 compounds, 0.32% hits | P0AE70 | AID 504720 | FAM/BHQ RNA-DNA oligo cleavage fluorescence, 5 h | activation, % at 20 µM; in the data active = activation above about 50%
ugtP null kill: growth inhibition of S. aureus ugtP deletion strain | S. aureus RN4220 ugtP deletion, OD600 growth, 16 h | growth inhibition, % (test concentration not listed) | 330,000 compounds, 0.54% hits | AID 1259309; in the data active = growth inhibition above about 68%
Mtb hypoxia inh: reduces hypoxia-regulated biosensor signal in M. tuberculosis; M. tuberculosis hypoxia-regulated fluorescent reporter, fluorescence; fluorescence inhibition, % (test concentration not listed); 300,000 compounds, 0.1% hits; in the data active = fluorescence inhibition mostly above about 23%, no sharp cut-off; inactive = mostly below about 17%
Numbers stand for hits; . = inactive; / = not tested or not shown; + = active, no number.

SMILES	PfHsp40 yeast	RN4220 kill	TcdB inh	MazF activator	ugtP null kill	Mtb hypoxia inh
C[C@@H]1CCCCO[C@@H](CN(C)S(C)(=O)=O)[C@H](C)CN([C@H](C)CO)C(=O)c2cc(NC(=O)Nc3ccc4c(c3)OCO4)ccc2O1	/	/	.	/	/	/
CNC(=O)C[C@H]1CC[C@@H]2[C@H](COC[C@@H](O)CN2C(=O)Nc2cccc(OC)c2)O1	/	/	.	/	/	/
Cc1cccc(C(=O)NCC(=O)NNC(=O)c2ccccc2O)c1	.	.	.	.	.	.
CCOC(=O)c1c(C)[nH]c2c1cc(O)c1ccccc12	.	.	.	.	.	.
Cc1oc(-c2ccccc2)nc1CN1C(=O)CN=C(c2ccccc2)c2ccccc21	.	/	.	.	/	/
N/C(=N\N=C\c1ccc(O)cc1)c1nonc1N	.	/	28	.	/	/
CCOC(=O)C=C1CN(Cc2cc(OC)c(OC)c(OC)c2)S(=O)(=O)c2ccccc21	/	.	/	/	.	.
O=S(=O)(Nc1ccn(-c2ccccc2)n1)c1ccc(Br)cc1	60	.	.	.	.	.
O=C(Nc1cc(C(F)(F)F)ccc1N1CCOCC1)c1n[nH]c(=O)c2ccccc12	.	100	/	.	98	.
CCN(CC)c1ccc2cc(-c3nc4ccccc4[nH]3)c(=O)oc2c1	.	.	/	/	.	.
CCCSC(=S)c1c(C)[nH]n(-c2ccccc2)c1=O	305	91	.	.	90	.
CC(=O)NC(CC(=O)NNC(=O)c1cc2ccccc2cc1O)c1ccccc1 (configuration not stated)	78	.	.	.	.	.
COc1ccc(C(=O)NNC(=O)c2ccncc2)cc1[N+](=O)[O-]	.	.	.	.	.	.
OC1=C(O)c2nc3cc(F)ccc3nc21	.	.	.	.	.	.
CCO/C(=C/c1sc2ccc(OC)cc2[n+]1CCCS(=O)(=O)[O-])CC	.	.	/	.	.	.
O=C(Nc1cc(Cl)cc(Cl)c1)N1CCCC1	.	91	.	.	.	.
CCOc1cc(S(=O)(=O)NC2CCCCC2)ccc1F	88.9	.	/	.	.	.
Nc1ccc2ccccc2c1[N+](=O)[O-]	.	.	.	.	.	.
COC(=O)c1nn2c(C(F)(F)F)cc(-c3ccc(Br)o3)nc2c1Br	.	.	/	111.0	.	.
Cc1cc(Nc2ccccc2)nn1C(=O)c1ccccc1	239	.	/	.	.	.
O=C(Cn1cc(C=NNC(=O)c2cccc3ccccc23)c2ccccc21)Nc1ccc(F)cc1	/	.	/	/	.	.
Cc1ccccc1S(=O)(=O)N1CCCc2nc(-c3ccccc3)ccc21	/	/	.	/	/	/
Cc1ccccc1S(=O)(=O)N1CCCc2nc(C)c(C)cc21	/	/	11	/	/	/
Cc1ccc(NC(=O)CSc2ccc(-c3ccccn3)nn2)cc1	103	.	.	.	.	.
Cc1ccc(NC(=O)Nc2cccc([N+](=O)[O-])c2)cc1F	.	.	.	.	.	.
SMILES	PfHsp40 yeast	RN4220 kill	TcdB inh	MazF activator	ugtP null kill	Mtb hypoxia inh
COC(=O)C(O)(c1ccc(NC(=S)NC(=O)c2ccccc2)cc1)C(F)(F)F (configuration not stated)	.	.	/	.	89.5	.
C=CCNc1nc(Cl)nc(Nc2cc(Cl)ccc2OC)n1	.	.	.	58	.	.
CN(C)n1cccc1/C=C(\C#N)S(=O)(=O)c1cccc(Cl)c1	32	.	.	.	.	.
CCn1cc(C=C2C(=O)c3ccccc3C2=O)c2ccccc21	.	.	/	+	.	.
CNC(=O)c1c(NC(=O)CS(=O)(=O)c2ccc(Cl)cc2)sc(C)c1C	.	.	.	.	.	.
Cc1ccc(CNC(=O)Nc2cccc(C)c2)cc1	.	.	10.7	.	.	.
CNc1cc(Cl)c2nonc2c1[N+](=O)[O-]	.	94	.	.	98	/
Cc1nnc(SCC(=O)NN=Cc2ccc(-c3ccc(C)c(Cl)c3)o2)s1	/	.	/	/	.	.
COc1ccccc1-c1c(-c2ccc(OCC(=O)NN)cc2O)n[nH]c1C(F)(F)F	.	.	.	.	.	.
O=C(O)Cc1ccc(N2N=C(c3ccccc3)CC2=O)cc1	/	/	.	/	/	/
CS(=O)(=O)/C(C#N)=C/c1cccn1S(=O)(=O)c1ccccc1	.	.	.	.	.	.
